# Measurements published in PubChem BioAssay (EPA / NIEHS).
# Calls of active or inactive are those of the source. How the source made its calls: active means hit-call score of the fitted dose curve at least 0.9, where 1 is the maximum; inactive means score below 0.9.
# What was measured:
# [1] = biological target: Bile acid receptor (Homo sapiens) (UniProt Q96RI1); experiment: ATG_IR1_CIS: Attagene CIS-FACTORIAL HepG2 Assay for human Nuclear Receptor Subfamily 1 Group H Member 4 (NR1H4), IR1 submotif (AID 2282946); conditions: IR1 reporter transcription, actives raise or lower the signal
# Outline: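 HepG2 cells transiently transfected with multiplexed cis-element reporter units read endogenous transcription factor activity. After 24 h compound exposure, reporter mRNA was quantified by RT-PCR, fluorescent labelling, HpaI digestion and capillary electrophoresis; bidirectional fitting versus DMSO baseline.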
# [2] = ATG_GRE_CIS: Attagene CIS-FACTORIAL HepG2 Assay for human Glucocorticoid Response Elements (GRE) (AID 2282947); conditions: HepG2 GRE cis-reporter, Attagene multiplex mRNA; actives raise or lower the signal
# Outline: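 Multiplexed cis-reporter mRNA induction, HepG2, 24 h post-dose. RT-PCR, FAM-labelled, HpaI-digested amplicons by CE. Bidirectional fit vs DMSO.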
# [3] = ATG_ISRE_CIS: Attagene CIS-FACTORIAL HepG2 Assay for human Interferon Regulatory Factor 1 (IRF1) binding to an Interferon-Stimulated Response Element (ISRE) (AID 2282948); conditions: HepG2 ISRE cis-reporter (Attagene), mRNA transcription readout; actives raise or lower the signal
# Outline: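 Uses HepG2 liver cells transfected with cis-regulated reporters and measures mRNA 24 h post-dosing through RT-PCR, primer-extension labelling and capillary electrophoresis, with DMSO as negative control.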
# [4] = ATG_M_32_CIS: Attagene CIS-FACTORIAL HepG2 Assay for M32 Transcription Factor (Internal Marker) (AID 2282949); conditions: HepG2 Attagene cis-factorial M32 reporter, mRNA; actives raise or lower the signal;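 further: background control marker of the multiplexed CIS panel rather than a real target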
# Outline: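 Transient MRTU transfection of HepG2; 24 h compound treatment; TriZol RNA, oligo(dT) RT, reporter PCR, 6-FAM primer extension, HpaI cut, CE. Gain/loss of signal vs DMSO.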
# [5] = ATG_M_06_CIS: Attagene CIS-FACTORIAL HepG2 Assay for M06 Transcription Factor (Internal Marker) (AID 2282950); conditions: HepG2 Attagene CIS-FACTORIAL M06 internal marker reporter; actives raise or lower the signal
# Outline: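 Terse: HepG2, transient MRTU transfection (FuGene 6), 24 h dosing; total RNA, oligo(dT) RT, PCR, FAM label, HpaI cut, capillary electrophoresis; bidirectional fit vs DMSO baseline; background-control endpoint.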
# [6] = biological target: Hypoxia-inducible factor 1-alpha (Homo sapiens) (UniProt Q16665); experiment: ATG_HIF1a_CIS: Attagene CIS-FACTORIAL HepG2 Assay for human Hypoxia Inducible Factor 1 (HIF1A) (AID 2282951); conditions: HepG2 Attagene cis-factorial HIF1a reporter transcription; actives raise or lower the signal
# Outline: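 Dosed 24 h, transfected HepG2 cells yielded total RNA whose reporter transcripts were RT-PCR-amplified and sized by capillary electrophoresis using fluorescent labelling; DMSO defined baseline, with gain and loss of signal both fitted.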
# [7] = biological target: Hepatocyte nuclear factor 6 (Homo sapiens) (UniProt Q9UBC0); experiment: ATG_HNF6_CIS: Attagene CIS-FACTORIAL HepG2 Assay for human Hepatocyte Nuclear Factor 6 (HNF6) (AID 2282952); conditions: HepG2 Attagene cis-factorial HNF6 reporter transcription; actives raise or lower the signal
# Outline: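 Twenty-four-hour chemical treatment of reporter-transfected HepG2 cells precedes RNA isolation, DNase-treated reverse transcription and PCR of reporter sequences. Labelled fragments are sized by capillary electrophoresis and fitted bidirectionally versus DMSO.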
# [8] = biological target: Heat shock factor protein 1 (Homo sapiens) (UniProt Q00613); experiment: ATG_HSE_CIS: Attagene CIS-FACTORIAL HepG2 Assay for human Heat Shock Transcription Factor 1 (HSE) (AID 2282953); conditions: HepG2 HSE cis-reporter, Attagene RNA transcription; actives raise or lower the signal
# Outline: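 Read-out: fluorescence of reporter-specific RT-PCR fragments separated by capillary electrophoresis. HepG2 carrying transfected cis-element reporter units; 24 h dosing; activity fitted in both directions relative to DMSO baseline.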
# [9] = ATG_MRE_CIS: Attagene CIS-FACTORIAL HepG2 Assay for human Metal Responsive Element (MRE) (AID 2282954); conditions: HepG2 MRE cis-reporter transcription, Attagene multiplex; actives raise or lower the signal
# Outline: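 Multiplexed cis-reporter assay in human HepG2 liver cells, 24 h incubation with test chemical. Reporter transcripts measured by RT-PCR and capillary electrophoresis; values from bidirectional curve fitting versus DMSO.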
# [10] = biological target: Paired box protein Pax-6 (Homo sapiens) (UniProt P26367); experiment: ATG_Pax6_CIS: Attagene CIS-FACTORIAL HepG2 Assay for human Paired Box 6 (PAX6) (AID 2282956); conditions: HepG2 CIS-FACTORIAL PAX6 reporter transcription, RNA readout; actives raise or lower the signal
# Outline: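 DMSO-referenced bidirectional fits of reporter mRNA fluorescence; HepG2 with transient cis-promoter MRTUs, 24 h post-dose, RT-PCR plus capillary electrophoresis detection.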
# [11] = ATG_PXRE_CIS: Attagene CIS-FACTORIAL HepG2 Assay for human Pregnane X Receptor Element (PXRE) (AID 2282957); conditions: HepG2 Attagene CIS-FACTORIAL PXRE reporter, mRNA; actives raise or lower the signal
# Outline: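 Bidirectional activity, baselined to DMSO, derived from reporter mRNA fluorescence (RT-PCR plus capillary electrophoresis) in HepG2 cells bearing cis-promoter reporter units, 24 h exposure.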
# [12] = ATG_PPRE_CIS: Attagene CIS-FACTORIAL HepG2 Assay for human Peroxisome Proliferator-activated Response Element (PPRE) (AID 2282958); conditions: HepG2 PPRE cis-element reporter, Attagene transcription factor profiling; actives raise or lower the signal
# Outline: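 Measured endpoint: PPRE-controlled reporter mRNA, detected by RT-PCR and capillary electrophoresis fluorescence, from transiently transfected HepG2 cells 24 h after dosing. Curves fitted in both directions using DMSO baseline.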
# [13] = ATG_Sox_CIS: Attagene CIS-FACTORIAL HepG2 Assay for human SRY-box transcription factor (SOX) (AID 2282960); conditions: HepG2 Attagene cis-factorial SOX reporter, mRNA; actives raise or lower the signal
# Outline: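 Gain- or loss-of-signal endpoint, fitted bidirectionally with DMSO as negative control. Based on reporter mRNA from transfected HepG2 cells harvested 24 h post-treatment and quantified via RT-PCR and capillary electrophoresis.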
# [14] = biological target: Transcription factor Sp1 (Homo sapiens) (UniProt P08047); experiment: ATG_Sp1_CIS: Attagene CIS-FACTORIAL HepG2 Assay for human Specificity Protein 1 (Sp1) (AID 2282961); conditions: HepG2 Sp1 cis-reporter transcription, actives raise or lower the signal
# Outline: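 Endpoint reflects endogenous Sp1 transcriptional activity, not an exogenous fusion protein: HepG2 cells with transfected cis-regulated reporters, 24 h dosing, RT-PCR/capillary electrophoresis mRNA read-out, DMSO-normalised bidirectional fit.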
# [15] = ATG_SREBP_CIS: Attagene CIS-FACTORIAL HepG2 Assay for human Sterol Regulatory Element Binding (SREBP) (AID 2282962); conditions: HepG2 Attagene cis-factorial SREBP reporter, mRNA; actives raise or lower the signal
# Outline: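 In this cis-format assay, HepG2 liver cells express reporters controlled by promoter elements responsive to native transcription factors. Exposure lasts 24 h; reporter mRNA fluorescence from capillary electrophoresis gives the signal, fitted bidirectionally against DMSO.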
# [16] = biological target: Signal transducer and activator of transcription 3 (Homo sapiens) (UniProt P40763); experiment: ATG_STAT3_CIS: Attagene CIS-FACTORIAL HepG2 Assay for human Signal Transducer and Activator of Transcription 3 (STAT3) (AID 2282963); conditions: HepG2, Attagene cis-factorial STAT3 reporter transcription; actives raise or lower the signal
# Outline: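 Cis-factorial format: endogenous transcription factors in HepG2 drive transfected reporter units. After 24 h treatment, reporter RNA was reverse-transcribed, amplified, FAM-labelled and HpaI-digested before CE analysis; activity scored in both directions against DMSO.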
# [17] = ATG_TA_CIS: Attagene CIS-FACTORIAL HepG2 Assay for human TA Basal Promoter (AID 2282964); conditions: HepG2 Attagene CIS-factorial TA basal promoter reporter; actives raise or lower the signal
# Outline: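 Transfected HepG2, 24 h compound exposure; RNA → RT-PCR → FAM primer extension → HpaI cut → CE fluorescence. Gain/loss-of-signal fitted against DMSO negative control. Background-control readout.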
# [18] = ATG_TCF_b_cat_CIS: Attagene CIS-FACTORIAL HepG2 Assay for human T-Cell-Factor with beta-catenin (TCF/b-cat) (AID 2282965); conditions: HepG2 TCF/beta-catenin cis-reporter transcription, actives raise or lower the signal
# Outline: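 Measured: reporter mRNA in HepG2 transiently transfected with cis-promoter reporter units, 24 h after chemical addition. Fitting was bidirectional, DMSO as negative control.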
# [19] = ATG_PBREM_CIS: Attagene CIS-FACTORIAL HepG2 Assay for human Phenobarbital-responsive Enhancer Module (PBREM) (AID 2282955); conditions: HepG2 PBREM cis-reporter, Attagene multiplexed transcription; actives raise or lower the signal
# Outline: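 Transfected liver-derived HepG2 cells exposed 24 h; PBREM reporter transcript quantified via RT-PCR and capillary electrophoresis, with activity in either direction referenced to DMSO.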
# [20] = ATG_RORE_CIS: Attagene CIS-FACTORIAL HepG2 Assay for human RAR-related Orphan Receptor Element (RORE) (AID 2282959); conditions: HepG2 Attagene cis-factorial RORE reporter, mRNA; actives raise or lower the signal
# Outline: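 Transiently transfected HepG2 reporter cells were treated 24 h. Reporter transcripts were detected by RT-PCR and capillary electrophoresis, with bidirectional fitting against DMSO.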
# Sequence of Transcription factor Sp1 (Homo sapiens) (P08047 whole entry, looked up, the tested form may be a part): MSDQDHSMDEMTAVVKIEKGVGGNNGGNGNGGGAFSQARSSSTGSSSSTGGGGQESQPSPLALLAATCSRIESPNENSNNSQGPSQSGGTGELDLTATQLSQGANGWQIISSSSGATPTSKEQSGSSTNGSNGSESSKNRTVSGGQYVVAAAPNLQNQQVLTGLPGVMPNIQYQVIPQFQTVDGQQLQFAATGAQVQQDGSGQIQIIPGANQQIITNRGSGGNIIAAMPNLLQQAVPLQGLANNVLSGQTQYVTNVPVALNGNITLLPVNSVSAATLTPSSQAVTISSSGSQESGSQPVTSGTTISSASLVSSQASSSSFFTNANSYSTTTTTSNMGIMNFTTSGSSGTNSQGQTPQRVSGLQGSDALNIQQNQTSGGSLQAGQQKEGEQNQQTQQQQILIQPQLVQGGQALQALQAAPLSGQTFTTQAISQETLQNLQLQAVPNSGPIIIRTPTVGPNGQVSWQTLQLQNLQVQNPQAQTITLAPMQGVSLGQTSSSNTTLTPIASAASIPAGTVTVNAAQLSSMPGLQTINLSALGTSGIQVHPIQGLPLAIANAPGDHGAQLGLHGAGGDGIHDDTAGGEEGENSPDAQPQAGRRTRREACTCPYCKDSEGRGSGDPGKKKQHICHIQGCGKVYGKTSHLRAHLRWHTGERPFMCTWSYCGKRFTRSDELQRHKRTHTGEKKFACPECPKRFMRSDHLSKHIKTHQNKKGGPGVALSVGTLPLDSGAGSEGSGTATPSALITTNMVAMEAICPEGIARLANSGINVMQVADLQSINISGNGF
# Sequence of Hepatocyte nuclear factor 6 (Homo sapiens) (Q9UBC0 whole entry, looked up, the tested form may be a part): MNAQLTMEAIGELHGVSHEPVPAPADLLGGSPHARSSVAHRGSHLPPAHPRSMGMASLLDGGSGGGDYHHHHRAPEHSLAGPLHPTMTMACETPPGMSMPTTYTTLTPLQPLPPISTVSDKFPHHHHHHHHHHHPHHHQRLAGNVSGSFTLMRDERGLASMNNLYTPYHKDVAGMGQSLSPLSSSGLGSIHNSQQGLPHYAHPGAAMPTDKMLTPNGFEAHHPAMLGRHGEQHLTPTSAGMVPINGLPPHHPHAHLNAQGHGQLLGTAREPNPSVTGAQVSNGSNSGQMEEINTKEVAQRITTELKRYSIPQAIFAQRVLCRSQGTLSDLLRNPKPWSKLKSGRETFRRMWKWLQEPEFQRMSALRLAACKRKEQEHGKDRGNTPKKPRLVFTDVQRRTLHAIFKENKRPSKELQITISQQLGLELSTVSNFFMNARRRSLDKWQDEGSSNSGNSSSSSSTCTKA
# Sequence of Hypoxia-inducible factor 1-alpha (Homo sapiens) (Q16665 whole entry, looked up): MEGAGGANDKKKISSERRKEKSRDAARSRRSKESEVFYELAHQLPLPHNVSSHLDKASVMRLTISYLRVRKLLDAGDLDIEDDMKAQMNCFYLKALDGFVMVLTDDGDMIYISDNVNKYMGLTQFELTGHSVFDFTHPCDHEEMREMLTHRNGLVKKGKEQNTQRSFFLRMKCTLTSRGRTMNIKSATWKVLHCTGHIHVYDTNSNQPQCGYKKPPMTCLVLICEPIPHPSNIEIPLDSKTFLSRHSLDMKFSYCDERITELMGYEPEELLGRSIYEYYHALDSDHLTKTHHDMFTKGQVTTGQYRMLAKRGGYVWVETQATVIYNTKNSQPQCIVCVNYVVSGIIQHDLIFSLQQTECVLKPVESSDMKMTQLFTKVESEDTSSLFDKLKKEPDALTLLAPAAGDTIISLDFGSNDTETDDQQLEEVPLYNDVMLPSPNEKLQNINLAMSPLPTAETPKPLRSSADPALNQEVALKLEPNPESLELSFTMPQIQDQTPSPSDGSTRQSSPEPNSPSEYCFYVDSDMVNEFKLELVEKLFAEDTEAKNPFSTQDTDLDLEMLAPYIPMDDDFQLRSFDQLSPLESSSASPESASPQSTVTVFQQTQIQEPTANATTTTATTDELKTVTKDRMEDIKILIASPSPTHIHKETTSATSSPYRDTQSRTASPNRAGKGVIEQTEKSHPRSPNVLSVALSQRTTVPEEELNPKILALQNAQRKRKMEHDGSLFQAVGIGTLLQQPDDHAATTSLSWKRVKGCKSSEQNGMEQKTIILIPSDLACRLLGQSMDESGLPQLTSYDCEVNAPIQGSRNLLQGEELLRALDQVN
# Sequence of Signal transducer and activator of transcription 3 (Homo sapiens) (P40763 whole entry, looked up): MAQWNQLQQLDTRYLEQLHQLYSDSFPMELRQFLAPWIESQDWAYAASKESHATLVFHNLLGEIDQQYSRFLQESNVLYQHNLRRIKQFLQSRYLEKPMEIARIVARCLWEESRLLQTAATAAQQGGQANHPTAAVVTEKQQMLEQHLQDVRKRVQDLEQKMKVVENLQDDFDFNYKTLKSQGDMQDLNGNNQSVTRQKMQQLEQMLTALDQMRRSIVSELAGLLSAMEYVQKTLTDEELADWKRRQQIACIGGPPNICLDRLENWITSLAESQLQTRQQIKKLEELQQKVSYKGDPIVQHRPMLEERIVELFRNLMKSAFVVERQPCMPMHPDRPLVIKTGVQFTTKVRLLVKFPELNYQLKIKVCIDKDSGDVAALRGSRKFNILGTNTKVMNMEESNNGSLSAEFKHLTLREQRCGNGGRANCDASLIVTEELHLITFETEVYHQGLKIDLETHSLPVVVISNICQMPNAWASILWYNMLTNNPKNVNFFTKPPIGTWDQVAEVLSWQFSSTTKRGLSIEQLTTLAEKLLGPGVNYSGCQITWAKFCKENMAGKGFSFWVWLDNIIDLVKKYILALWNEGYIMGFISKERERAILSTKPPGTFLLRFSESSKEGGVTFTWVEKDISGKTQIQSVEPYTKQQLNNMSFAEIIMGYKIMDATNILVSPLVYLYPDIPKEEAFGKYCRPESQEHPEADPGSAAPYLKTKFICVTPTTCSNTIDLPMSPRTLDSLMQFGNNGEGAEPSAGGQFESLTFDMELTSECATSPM
# Sequence of Paired box protein Pax-6 (Homo sapiens) (P26367 whole entry, looked up): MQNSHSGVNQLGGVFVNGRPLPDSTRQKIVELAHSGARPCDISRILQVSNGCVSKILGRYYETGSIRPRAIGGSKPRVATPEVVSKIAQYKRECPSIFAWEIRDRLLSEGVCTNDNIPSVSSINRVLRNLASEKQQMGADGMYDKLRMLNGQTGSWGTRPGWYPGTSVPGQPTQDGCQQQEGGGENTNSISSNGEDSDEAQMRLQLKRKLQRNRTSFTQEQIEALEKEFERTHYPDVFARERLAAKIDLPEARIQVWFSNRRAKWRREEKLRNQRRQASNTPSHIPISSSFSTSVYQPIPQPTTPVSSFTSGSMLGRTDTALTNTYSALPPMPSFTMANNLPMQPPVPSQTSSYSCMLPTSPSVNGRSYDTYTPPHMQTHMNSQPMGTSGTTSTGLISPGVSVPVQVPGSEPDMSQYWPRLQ
# Sequence of Heat shock factor protein 1 (Homo sapiens) (Q00613 whole entry, looked up, the tested form may be a part): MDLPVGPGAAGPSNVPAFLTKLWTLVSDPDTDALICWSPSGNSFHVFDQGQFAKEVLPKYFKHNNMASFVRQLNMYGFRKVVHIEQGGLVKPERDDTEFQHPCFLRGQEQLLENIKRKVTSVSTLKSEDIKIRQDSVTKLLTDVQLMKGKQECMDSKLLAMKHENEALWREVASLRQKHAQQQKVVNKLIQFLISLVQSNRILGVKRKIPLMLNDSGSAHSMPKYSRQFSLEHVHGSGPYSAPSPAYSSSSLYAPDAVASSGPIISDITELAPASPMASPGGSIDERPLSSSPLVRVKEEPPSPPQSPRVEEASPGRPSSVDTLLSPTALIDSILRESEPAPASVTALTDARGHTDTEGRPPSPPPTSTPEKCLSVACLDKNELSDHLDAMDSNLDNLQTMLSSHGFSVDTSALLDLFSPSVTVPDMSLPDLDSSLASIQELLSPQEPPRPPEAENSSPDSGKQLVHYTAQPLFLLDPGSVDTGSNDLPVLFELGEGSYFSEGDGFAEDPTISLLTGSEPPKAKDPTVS
# Sequence of Bile acid receptor (Homo sapiens) (Q96RI1 whole entry, looked up): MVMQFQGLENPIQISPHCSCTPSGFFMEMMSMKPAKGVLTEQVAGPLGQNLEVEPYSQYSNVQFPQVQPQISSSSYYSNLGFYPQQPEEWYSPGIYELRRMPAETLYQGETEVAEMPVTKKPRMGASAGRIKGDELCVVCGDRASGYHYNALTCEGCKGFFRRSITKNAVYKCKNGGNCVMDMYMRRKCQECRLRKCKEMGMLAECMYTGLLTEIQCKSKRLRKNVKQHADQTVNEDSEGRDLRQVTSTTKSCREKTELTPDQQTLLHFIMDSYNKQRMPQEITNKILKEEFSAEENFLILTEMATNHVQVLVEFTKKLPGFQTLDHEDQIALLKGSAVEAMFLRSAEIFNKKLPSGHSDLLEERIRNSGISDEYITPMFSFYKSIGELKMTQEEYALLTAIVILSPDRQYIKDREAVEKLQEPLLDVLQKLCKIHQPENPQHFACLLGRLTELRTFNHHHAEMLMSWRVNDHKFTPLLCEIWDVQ
smiles,measurement,setting,value
ClC1(Cl)C2(Cl)C3(Cl)C4(Cl)C(Cl)(Cl)C5(Cl)C3(Cl)C1(Cl)C5(Cl)C24Cl (stereo unspecified),outcome,[1],inactive
same,outcome,[2],inactive
same,outcome,[3],inactive
same,outcome,[4],inactive
same,outcome,[5],inactive
same,outcome,[6],inactive
same,outcome,[7],inactive
same,outcome,[8],inactive
same,outcome,[9],inactive
same,outcome,[10],inactive
same,AC50,[11],0.365 µM (active)
same,outcome,[12],inactive
same,outcome,[13],inactive
same,outcome,[14],inactive
same,outcome,[15],inactive
same,outcome,[16],inactive
same,outcome,[17],inactive
same,outcome,[18],inactive
COP(=O)(OC)OC,outcome,[1],inactive
same,outcome,[2],inactive
same,outcome,[3],inactive
same,outcome,[4],inactive
same,outcome,[5],inactive
same,outcome,[6],inactive
same,outcome,[7],inactive
same,outcome,[8],inactive
same,outcome,[9],inactive
same,outcome,[19],inactive
same,outcome,[10],inactive
same,AC50,[11],32.7 µM (active)
same,outcome,[12],inactive
same,outcome,[20],inactive
same,outcome,[13],inactive
same,outcome,[14],inactive
same,outcome,[15],inactive
same,outcome,[16],inactive
same,outcome,[17],inactive
same,outcome,[18],inactive
Oc1c(I)cc(I)cc1I,outcome,[1],inactive
same,outcome,[2],inactive
same,AC50,[3],100 µM (active)
same,outcome,[4],inactive
same,outcome,[5],inactive
same,AC50,[6],41.9 µM (active)
same,outcome,[7],inactive
same,AC50,[8],125 µM (active)
same,AC50,[9],100 µM (active)
same,AC50,[10],77.1 µM (active)
same,AC50,[12],64.2 µM (active)
same,AC50,[20],31.1 µM (active)
same,AC50,[13],160 µM (active)
same,outcome,[14],inactive
same,outcome,[15],inactive
same,outcome,[16],inactive
same,AC50,[17],55.8 µM (active)
same,AC50,[18],25.9 µM (active)
CCOP(=S)(OCC)Oc1nc(Cl)c(Cl)cc1Cl,AC50,[1],26.4 µM (active)
same,outcome,[2],inactive
same,AC50,[3],27.2 µM (active)
same,outcome,[4],inactive
same,outcome,[5],inactive
same,outcome,[6],inactive
same,outcome,[7],inactive
same,outcome,[8],inactive
same,AC50,[9],100 µM (active)
same,outcome,[19],inactive
same,outcome,[10],inactive
same,outcome,[12],inactive
same,outcome,[20],inactive
same,outcome,[13],inactive
same,AC50,[14],65.3 µM (active)
same,AC50,[15],68.1 µM (active)
same,outcome,[16],inactive
same,outcome,[17],inactive
same,outcome,[18],inactive
COc1ccc(OC)c(C=O)c1,outcome,[1],inactive
same,outcome,[2],inactive
same,outcome,[3],inactive
same,outcome,[4],inactive
same,outcome,[5],inactive
same,outcome,[6],inactive
same,outcome,[7],inactive
same,outcome,[8],inactive
same,outcome,[9],inactive
same,outcome,[10],inactive
same,AC50,[11],16.9 µM (active)
same,outcome,[12],inactive
same,outcome,[20],inactive
same,outcome,[13],inactive
same,outcome,[14],inactive
same,outcome,[15],inactive
same,outcome,[16],inactive
same,outcome,[17],inactive
same,outcome,[18],inactive
O=C(OC1CCCCC1)c1ccccc1C(=O)OC1CCCCC1,AC50,[1],28.9 µM (active)
same,outcome,[3],inactive
same,outcome,[4],inactive
same,outcome,[5],inactive
same,AC50,[6],11.2 µM (active)
same,outcome,[7],inactive
same,outcome,[8],inactive
same,AC50,[9],23.5 µM (active)
same,outcome,[19],inactive
same,outcome,[10],inactive
same,AC50,[11],0.58 µM (active)
same,AC50,[20],8.39 µM (active)
same,outcome,[13],inactive
same,outcome,[14],inactive
same,outcome,[15],inactive
same,outcome,[16],inactive
same,AC50,[17],29.1 µM (active)
same,outcome,[18],inactive
N#CN=C(N)N,outcome,[1],inactive
same,outcome,[3],inactive
same,outcome,[4],inactive
same,outcome,[5],inactive
same,outcome,[6],inactive
same,outcome,[7],inactive
same,outcome,[8],inactive
same,outcome,[9],inactive
same,outcome,[19],inactive
same,outcome,[10],inactive
same,outcome,[11],inactive
same,outcome,[12],inactive
same,outcome,[20],inactive
same,outcome,[13],inactive
same,outcome,[14],inactive
same,outcome,[15],inactive
same,outcome,[16],inactive
same,outcome,[17],inactive
same,outcome,[18],inactive
